Assay results as given in PubChem BioAssay AID1259422 (The Scripps Research Institute Molecular Screening Center, 2018).
Among all 640,000 compounds or so, about 9,300 (1.5%) were called active. The entries come from a sample that favours actives as a whole. Values without a mark were called inactive. Rule as the data show it: active = inhibition above about 32%; inactive = the rest.

assay: TEAD-YAP interaction inhibition, primary screen, TEAD-YAP interaction inhibitor project, luminescence, HEK-TIYL cells (AID 1259422); conditions: TEAD-Gal4/YAP UAS-luciferase luminescence, at 9.12 µM, active compounds read high;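 also: 0% = median of test compound wells and 100% = reference inhibitor wells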

| Structure (SMILES) | inhibition |
| --- | --- |
| CCOc1ccc(-c2n[nH]c3c2C(c2ccccc2OC)NC3=O)cc1 (stereo unspecified) | 18.1% |
| CCCCC(CC)CNS(=O)(=O)c1ccc2c(c1)n(C)c(=O)c(=O)n2C (stereo unspecified) | -13.6% |
| Cc1ccc(/C=N/NC(=O)c2cccc(F)c2)c(O)c1 | -36.3% |
| COc1cccc(-c2nnc(SCC(=O)Nc3ccccc3)n2-n2cccc2)c1 | 47.3% (active) |
| COC(=O)C1=C(C)NC2=C(C(=O)CC(c3cccs3)C2)C1c1cccc(OCc2ccccc2)c1 (stereo unspecified) | 15.8% |
| O=C(NCc1ccc(Cl)cc1)N1CCN(Cc2nc(-c3ccco3)cs2)CC1 | 41.8% (active) |
| CC(=O)NCCCc1ccc(-c2csc(N)n2)cc1 | 56.7% (active) |
| COc1ccccc1N1CCN(C(=O)CSc2nc3ccsc3c(=O)n2CCc2ccccc2)CC1 | 43.9% (active) |
| FC(F)(F)c1cnc(Nc2ccc(N3CCOCC3)cc2)cc1-n1ncc2ccccc21 | -4.45% |
| CCOC(=O)C1=C(Cl)c2ccccc2NC1Cl (stereo unspecified) | 2.33% |
| CN(Cc1cccnc1)C(=O)c1cc(COc2ccc3ncccc3c2)on1 | 40.8% (active) |
| O=C(NCc1ccon1)c1cccc(OC2CCN(C(=O)C3CC3)CC2)c1 | -8.88% |
| CCOC(=O)c1sc2nc(C)nc(OCc3ccccc3C)c2c1C | -7.17% |
| Cc1ccc(CNC(=O)C(=O)N/N=C/c2ccccc2I)cc1 | -10.4% |
| O=C(Cc1ccsc1)N1CCC2(CC1)CC2C(=O)N1CCN(Cc2ccccc2)CC1 (stereo unspecified) | 7.69% |
| COc1ccc(C(=O)N=c2sc3cc4c(cc3n2C)OCCO4)cc1OC | -1.41% |
| O=C(Cn1c(=O)oc2cc(S(=O)(=O)NC3CCCC3)ccc21)N1CCCCCC1 | -0.34% |
| O=C(Nc1ccc(F)cc1)c1cc(-c2ccncc2)nc2ccccc12 | -1.35% |
| Cc1c(Cl)cccc1N1C(=O)c2ccc(Oc3ccc(Nc4ncnc5ccccc45)cc3)cc2C1=O | 2.53% |
| Cc1ccc(-c2nc(CSCC(=O)N3CCC(C(N)=O)CC3)c(C)o2)cc1 | 10.6% |
| COc1ccc(OC)c(C(=O)c2coc3ccc(OC)cc23)c1 | 1.14% |
| CCOC(=O)C1=C(c2ccc(OC)cc2)C(=O)c2ccccc2C1=O | 96% (active) |
| Cc1ccccc1-n1c(SCC(=O)c2c[nH]c3ccccc23)nnc1-c1cccnc1 | 48.9% (active) |
| CCCOc1ccc(/C(O)=C2/C(=O)C(=O)N(CCN3CCOCC3)C2c2ccc(F)cc2)cc1C (stereo unspecified) | -9.41% |

| Structure (SMILES) | inhibition |
| --- | --- |
| CCOc1cc(-c2nc3sc4c(c3c(=O)[nH]2)CCCC4)cc(Br)c1OCc1ccccc1F | -1.86% |
| Cc1ncn(-c2ccc(Nc3ncc(-c4cnn(C)c4)c(-c4cnn(C)c4)n3)cc2)n1 | -5.05% |
| O=C(N/N=C\c1ccc([N+](=O)[O-])c(O)c1)c1ccc2c(c1)OCO2 | 42.6% (active) |
| COCCCNc1ncnc2ccc(I)cc12 | 29.9% |
| CCOC(=O)N1CCc2c(sc(NC(=O)/C=C/c3cccc([N+](=O)[O-])c3)c2C#N)C1 | 33.5% (active) |
| Cc1cc2c(cc1C)NC(c1cccc3ccccc13)C1=C(CC(C)(C)CC1=O)N2 (stereo unspecified) | -9.75% |
| CCC(CO)Nc1ccc2ncc(-c3cccc(F)c3)n2n1 (stereo unspecified) | 5.85% |
| NS(=O)(=O)c1cccc(N=C2C(=O)Nc3ccc([N+](=O)[O-])cc32)c1 | -2.91% |
| CC1(C)CC(=O)c2cc3c(N)c(C(=O)Nc4ccccc4Cl)sc3nc2C1 | -21.4% |
| O=C(Nc1ccc(-c2nc3cc(Cl)ccc3o2)cc1)c1ccc(-c2ccc(Cl)cc2)o1 | -100% |
| O=C(Nc1ccc2[nH]ncc2c1)c1ccnc(OC2CCN(Cc3ccccc3)CC2)c1 | 82% (active) |
| CCNS(=O)(=O)c1ccc(NC(=O)CCOCC)cc1 | 9.16% |
| Cc1ccc(CC(=O)Nc2ncccn2)cc1 | 1.2% |
| COc1ccc(S(=O)(=O)N2CCc3ccccc3C2)cc1Cl | 14.1% |
| O=C(CN1CCN(Cc2nc(-c3ccco3)cs2)CC1)NCc1ccc2c(c1)OCO2 | -0.64% |
| COc1cc(C(=O)Nc2ccc(C(=O)O)cc2)c2ccccc2n1 | -2.83% |
| Cn1cc(-c2ccc3cnc(Nc4ccc(-n5cnc(N6CCOCC6)n5)cc4)nc3c2-c2cnn(C)c2)cn1 | 88.5% (active) |
| CC(C)NC(=O)Cn1nc2n(CC(=O)NC3CCCCC3C)c3ccccc3n2c1=O (stereo unspecified) | 1.58% |
| Cc1cc(C(=O)N2CCN(c3cccc(Cl)c3)CC2)ccc1[N+](=O)[O-] | 3.11% |
| O=C(c1cn2c(n1)sc1ccccc12)N1CCCC1 | 37.1% (active) |
| FC(F)(F)c1cccc(CNc2nc(Nc3ccc(N4CCOCC4)cc3)nc3c2ncn3-c2ccsc2)c1 | -6.95% |
| COc1ccccc1NS(=O)(=O)c1ccc(Cl)c(C(=O)Nc2ccccc2C)c1 | 0.37% |
| CS(=O)(=O)c1ccc2nc(NC(=O)CSc3ccccc3)sc2c1 | 7.95% |
| COc1cccc(/C=N/Nc2ncnc3nc[nH]c23)c1OC | 37.2% (active) |

| Structure (SMILES) | inhibition |
| --- | --- |
| CCC(C)n1c(N(C)Cc2ccccc2)nc2c1c(=O)[nH]c(=O)n2C (stereo unspecified) | 49.9% (active) |
| CC1CN(CC(=O)NCc2cc(-c3ccccc3)on2)Cc2ccccc2O1 (stereo unspecified) | -5.63% |
| CSc1sc(SC)c(CO)c1CO | -4.01% |
| O=C(O)c1cccc(-c2cnc3ccc(NCc4ccc(F)cc4)nn23)c1 | -7.03% |
| CC(=O)c1ccc(N2CCN(C(=O)Cn3ncc4c3-c3cc(C)ccc3OC4)CC2)cc1 | -3.87% |
| Cc1cc(N2CCCC2)nc2ccc(NC(=S)NCC3CCCO3)cc12 (stereo unspecified) | -6.91% |
| COc1ccccc1Nc1ncnc2c1cnn2-c1ccc(C)cc1 | -73% |
| COc1cc2nc(CN3CCN(c4ccccc4OC)CC3)[nH]c(=O)c2cc1OC | 63.6% (active) |
| Cc1ccc(-c2ncn(-c3ccc(Nc4nccc(-c5cc(C#N)cc(N6CCCC(O)C6)c5)n4)cc3)n2)cn1 (stereo unspecified) | -6.62% |
| CC[n+]1cc(C)ccc1/C=C/c1ccc(N(C)C)cc1 | 86.9% (active) |
| CC1CCCC(NC(=O)C(C)n2c(=O)c3cccn3c3cccnc32)C1C (stereo unspecified) | 3.19% |
| C=CCn1c(=S)[nH]c2sc(-c3ccccc3)cc2c1=O | -58.7% |
| CC1CCN(C2=C(NC3CCCC3)C(=O)c3ccccc3C2=O)CC1 | 51.5% (active) |
| CCOc1ccccc1NS(=O)(=O)c1ccc2c(c1)NC(=O)C(C)C(=O)N2 (stereo unspecified) | -5.49% |
| CCCS(=O)(=O)N1CCCc2ccc(NC(=O)CC(C)C)cc21 | 3.52% |
| CCOc1cc2c(cc1OCC)N(CC)/C(=C\C=O)S2 | -11.6% |
| C=CCn1c(=O)c(C(=O)Nc2cccc(Cl)c2)c(O)c2ccccc21 | 3.7% |
| CN(C)CCNc1ccnc2c(-c3ccsc3)cnn12 | -57.5% |
| CN(c1ncnc2c1nc1n2CCCCC1)C1CCCCC1 | -48% |
| Cc1ccc(C2CC(=O)C3=C(C2)Nc2ccccc2N(C(=O)C(F)(F)F)C3c2cccc(Br)c2)cc1 (stereo unspecified) | 7.36% |
| Cc1ccc2[nH]c3c(c2c1)CCCC3NCc1ccccc1 (stereo unspecified) | 53.6% (active) |
| C=CCN1C(=S)NC2CC1(C)Oc1c(OC)cccc12 (stereo unspecified) | 2.23% |
| O=C1CCCC2=C1C(c1c(F)cccc1Cl)Nc1ccc(C(=O)c3ccccc3)cc1N2 (stereo unspecified) | -16.1% |
| COc1ccc(NC(=O)C2C3C=CC4(O3)C2C(=O)N(CCC(C)C)C4C(=O)NC2CCCCC2)cc1 (stereo unspecified) | 6.81% |

| Structure (SMILES) | inhibition |
| --- | --- |
| C=CCN(CC=C)C(=O)/C=C/c1cccc([N+](=O)[O-])c1 | 7.6% |
| COc1ccc(Nc2nc3nonc3nc2Nc2ccc(OC)cc2OC)c(OC)c1 | -7.35% |
| Cc1ccccc1NC(=O)CCC(=O)OCC(=O)c1ccc([N+](=O)[O-])cc1 | 7.47% |
| O=C(Nc1ccccc1C(F)(F)F)c1cc(S(=O)(=O)NC2CCCC2)ccc1F | 1.13% |
| COc1ccccc1N1CCN(S(=O)(=O)c2ccccc2[N+](=O)[O-])CC1 | 13% |
| COc1ccc(CCNc2nc3ccc(C)cc3n3cnnc23)cc1OC | -9.92% |
| O=C(N/N=C/c1ccc([N+](=O)[O-])o1)c1ccc(Cl)cc1Cl | 44.6% (active) |
| Cc1ccc(NC(=O)Cc2cccc3ccccc23)c([N+](=O)[O-])c1 | -15.6% |
| CN1CCN(C(=O)c2cc(-c3cccs3)n(CC(=O)N3CCC(O)CC3)n2)CC1 | -2.96% |
| Nc1ncnc(NCc2ccc(Cl)cc2)c1[N+](=O)[O-] | -0.74% |
| Cc1ccc2nc3nc4c(C)cccc4c(N)c3cc2c1 | 43.1% (active) |
| COC(=O)c1c(NC(=O)c2cc3ccccc3oc2=O)sc2c1CCCC2 | -7.92% |
| Cc1cncn(CC(=O)NCCc2csc(-c3ccccc3)n2)c1=O | -3.04% |
| C/C(=C\c1ccccc1)C(=O)Nc1ccccc1C(=O)O | 36.6% (active) |
| Fc1cc(-c2nc(Nc3ccc(CN4CCOCC4)cc3)ncc2F)cc(N2CCOCC2)c1 | 74.6% (active) |
| COc1ccccc1N1CCN(S(=O)(=O)c2cc(C)ccc2OC)CC1 | -9.44% |
| N#CC1=C(SCC(=O)Nc2nccs2)NC(=O)CC1c1cccs1 (stereo unspecified) | 5.49% |
| CCc1ccc2c(c1)NC(=O)C2(CC)c1ccc2c(c1)OCO2 (stereo unspecified) | -7.41% |
| O=C1C(Nc2ccc(F)c(F)c2)=C(N2CCCC2)C(=O)c2ccccc21 | -1.87% |
| Cc1nc(-c2ccc(NC(=O)c3cccc(Br)c3)cc2)cs1 | -71.4% |
| C=C(C)CONC(=O)c1cnc2scc(C(C)(C)C)n2c1=O | -7.08% |
| COc1ccc(C2CC(=O)C3=C(C2)Nc2ccccc2NC3c2cc3c(cc2[N+](=O)[O-])OCO3)cc1 (stereo unspecified) | -38.4% |
| O=C(NNS(=O)(=O)c1cccc(Cl)c1Cl)C12CC3CC(CC(C3)C1)C2 | -2.41% |
| Cc1ccc(C2SCC(=O)N2c2ccccc2)cc1 (stereo unspecified) | -20.1% |
